The text below walks through data of PubChem BioAssay (NCATS).

Results filed as inconclusive are left out. Values without a mark were called inactive. Calls of active or inactive are those of the source. The call rests on the fitted dose curve; in most records, active means well fitted inhibition curve with a large enough effect; inconclusive means small, poorly fitted or top-dose-only effect; inactive means flat fitted curve, though single readings scatter.

Experiment [1] is described as follows: qHTS profiling for inhibitors of Plasmodium falciparum proliferation (AID 504749). Further: nearly all actives have a fitted effect of over 60% in size.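 On activity, negative = inhibition: 0% = DMSO vehicle and full inhibition = artemisinin control.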 As to conditions: P. falciparum in erythrocytes, SYBR Green DNA, 72 h. A digest of the protocol: (§1)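 Infected RBCs, 0.3% parasitemia/2.5% Hct final; cpd 72 h, 37 C, 5% CO2; lysis buffer with saponin/triton/SYBR Green I, o/n RT dark; FI 485/535; norm. to artemisinin (0.29 uM) and DMSO.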

For experiment [2], the system named is 7G8. The experiment is described as above. Conditions: P. falciparum in erythrocytes, SYBR Green DNA, 72 h; series mostly up to 28.7 µM. A digest of the protocol:
as §1

For experiment [3], the system named is AA1029. The experiment is described as above. Conditions: P. falciparum in erythrocytes, SYBR Green DNA, 72 h; series mostly up to 28.7 µM. A digest of the protocol: as §1
Experiment [4] concerns AS120. The experiment is described as above. Conditions: P. falciparum in erythrocytes, SYBR Green DNA, 72 h; series mostly up to 28.7 µM. In a few lines:
as §1

Experiment [5] relates to C2A. The experiment is described as above. As to conditions: P. falciparum in erythrocytes, SYBR Green DNA, 72 h; series mostly up to 28.7 µM. A digest of the protocol: as §1
Experiment [6] relates to CP185. The experiment is described as above. As to conditions: P. falciparum in erythrocytes, SYBR Green DNA, 72 h; series mostly up to 28.7 µM. In a few lines:
as §1

Experiment [7] deals with CP191. Described as above. Conditions: P. falciparum in erythrocytes, SYBR Green DNA, 72 h; series mostly up to 28.7 µM. In a few lines: as §1
Experiment [8] deals with CP192. Described as above. As to conditions: P. falciparum in erythrocytes, SYBR Green DNA, 72 h; series mostly up to 28.7 µM. A digest of the protocol: as §1
Experiment [9] has as its system 3D7. The experiment is described as above. As to conditions: P. falciparum in erythrocytes, SYBR Green DNA, 72 h; series mostly up to 28.7 µM. In a few lines: as §1
The test system of experiment [10] is ATS189. The description is as above. Conditions: P. falciparum in erythrocytes, SYBR Green DNA, 72 h; series mostly up to 28.7 µM. A digest of the protocol:
as §1

Experiment [11] relates to ATS95. The experiment is described as above. As to conditions: P. falciparum in erythrocytes, SYBR Green DNA, 72 h; series mostly up to 28.7 µM. In a few lines:
as §1

The mark [12] stands for this setting: at 28.7 µM (top of the series), parasite line A.
Where [13] appears, read: at 28.7 µM (top of the series), parasite line B.
Potency means the concentration at half of the fitted maximal effect.

Regarding `O=C(CCCN1CCC(C(=O)c2ccc(F)cc2)CC1)c1ccc(F)cc1`, the results for the activity, negative = inhibition in experiment [1] (setting [12]) and in [1] (setting [13]) were -20.7% and 15.1%, respectively. In addition, the Potency in [2] was 11.2 µM (active); in experiment [7], 2 µM (active). Further, the Potency result in experiment [3], in [4], in experiment [5], in [6] and in experiment [8] was “inactive” each time.

For `CC1CCC(NC(=O)N(CCCl)N=O)CC1` (stereo unspecified), the activity, negative = inhibition in [1] (setting [12]) is 9.36%; in [1] (setting [13]) it was 3.89%. Also, the Potency result in [9], in experiment [3], in experiment [4], in experiment [10], in [11] and in experiment [5] was “inactive” in each case. The Potency result in experiment [6], in experiment [7] and in [8] was “inactive” throughout.

`CN1CCc2c(c3ccccc3n2Cc2ccccc2)C1`: the activity, negative = inhibition in experiment [1] (at 12.8 µM (top of the series), parasite line A) is -0.349%; in [1] (at 12.8 µM (top of the series), parasite line B), -7.12%. The Potency result in [9], in experiment [4], in [10], in experiment [5], in experiment [6] and in experiment [7] was “inactive” in each case. For the same compound, the Potency entry in [8] was “inactive”.

Take `CCCCCCCCCC(=O)NO`: the activity, negative = inhibition in experiment [1] (setting [12]) was -20%; in [1] (setting [13]) it was -16.7%. In addition, the Potency entry in experiment [9], in experiment [3], in experiment [4], in experiment [10], in experiment [11] and in [5] was “inactive” throughout. Moreover, the Potency result in [6] and in experiment [8] was “inactive” throughout.

For the compound `CC(C)OC(=O)Nc1ccc2nc(-c3cscn3)[nH]c2c1`, the results for the activity, negative = inhibition in experiment [1] (setting [12]) and in [1] (setting [13]) were 1.15% and -9.28%, respectively. Further, the Potency result in [9], in experiment [3], in experiment [4], in experiment [10], in experiment [11] and in experiment [6] was “inactive” in each case. The Potency entry in experiment [7] and in [8] was “inactive” throughout.

For `N=C(N)c1ccc(/C=C/c2ccc(C(=N)N)cc2O)cc1`, the Potency in experiment [1] (parasite line A) is 8.91 µM (active); in experiment [1] (parasite line B), 10 µM (active); in experiment [2] it was 3.98 µM (active); in [3], 10 µM (active); in [4], 12.6 µM (active); in experiment [11], 10 µM (active). The Potency in experiment [5] is 3.98 µM (active); in experiment [6] it was 10 µM (active); in [7] it was 1.41 µM (active); in experiment [8], 5.36 µM (active).

As for `O=C(O)CCC/C=C\C[C@@H]1[C@@H](/C=C/[C@@H](O)COc2cccc(Cl)c2)[C@H](O)C[C@@H]1O`, the activity, negative = inhibition in [1] (setting [12]) was 11.9%; in [1] (setting [13]), -6.6%. For the same compound, the Potency result in experiment [9], in [3], in experiment [4], in experiment [10], in experiment [11] and in experiment [5] was “inactive” in each case. For the same compound, the Potency result in [6], in experiment [7] and in experiment [8] was “inactive” in each case.

For the compound `CC(C)(C)CC(C)(C)c1ccc(OCCO)cc1`, the activity, negative = inhibition was -21% in experiment [1] (setting [12]) and -13.8% in experiment [1] (setting [13]). Further, the Potency entry in experiment [9], in experiment [3], in experiment [4], in experiment [10], in experiment [11] and in experiment [5] was “inactive” throughout. Besides, the Potency entry in [6], in [7] and in experiment [8] was “inactive” each time.

On to `O.O.O.O.O.O.O.O=S(=O)([O-])[O-].[Co+2]`, for which the Potency in experiment [1] (parasite line A) was 11.2 µM (active); in [1] (parasite line B) it was 8.91 µM (active); in experiment [2] it was 2.82 µM (active); in experiment [3], 8.91 µM (active); in experiment [4], 5.01 µM (active); in [10], 11.2 µM (active). Further, the Potency in experiment [11] is 5.01 µM (active); in [5], 12.6 µM (active); in [6] it was 12.6 µM (active); in experiment [7] it was 8.91 µM (active).

`Cc1c(C)c2c(c(C)c1OC(=O)CCC(=O)O)CC[C@@](C)(CCC[C@H](C)CCC[C@H](C)CCCC(C)C)O2`: the activity, negative = inhibition is -10.9% in experiment [1] (setting [12]) and 4.87% in experiment [1] (setting [13]). Further, the Potency result in [3], in [4], in [10], in experiment [11], in experiment [5] and in experiment [6] was “inactive” each time. Further, the Potency entry in experiment [7] and in experiment [8] was “inactive” throughout.

Regarding `Oc1ccc(Cl)c2c1CCC2`, the activity, negative = inhibition in [1] (setting [12]) was 6.7%; in experiment [1] (setting [13]) it was 4.51%. Moreover, the Potency entry in experiment [9], in [3], in [4], in experiment [10], in experiment [11] and in experiment [5] was “inactive” each time. Besides, the Potency result in experiment [6], in [7] and in experiment [8] was “inactive” in each case.

`COc1ccc2c(=O)c(C)c(-c3ccccc3)oc2c1CN(C)C`: the activity, negative = inhibition in [1] (setting [12]) is -2.15%; in [1] (setting [13]), -7.38%. Also, the Potency entry in experiment [9], in [4], in experiment [10], in experiment [5], in experiment [6] and in experiment [7] was “inactive” in each case. For the same compound, the Potency result in experiment [8] was “inactive”.

As for `CC(=O)c1ccc2c(c1)N(CCCN1CCN(CCO)CC1)c1ccccc1S2`, the Potency was 7.08 µM (active) in experiment [2], 8.91 µM (active) in experiment [3], 10 µM (active) in [6] and 11.2 µM (active) in experiment [7].

As for `O=c1n(CC2CO2)c(=O)n(CC2CO2)c(=O)n1CC1CO1` (stereo unspecified), the activity, negative = inhibition in experiment [1] (setting [13]) was -29.5%. Further, the Potency in [2] was 12.6 µM (active). Further, the Potency entry in [4] and in experiment [10] was “inactive” each time.

Consider `Cn1c(O)c(N=NC(N)=S)c2ccccc21`, for which the Potency in experiment [2] was 12.6 µM (active). The Potency result in experiment [8] was “inactive”.

As to `CC(=O)Nc1c(I)c(C(=O)O)c(I)c(N(C)C(C)=O)c1I`, in [1] (setting [13]), the activity, negative = inhibition was -11.8%. Besides, the Potency result in experiment [9], in [2], in experiment [3], in [10], in experiment [11] and in experiment [5] was “inactive” each time. The Potency entry in experiment [6], in experiment [7] and in experiment [8] was “inactive” throughout.

In the case of `CC[C@H]1OC(=O)[C@H](C)[C@@H](O[C@H]2C[C@@](C)(OC)[C@@H](O)[C@H](C)O2)C(C)[C@@H](O[C@@H]2O[C@H](C)C[C@H](N(C)C)[C@@H]2O)[C@](C)(OC)C[C@@H](C)C(=O)[C@H](C)[C@@H](O)[C@]1(C)O` (stereo partly specified), the Potency result in experiment [2], in [3], in [10], in experiment [11], in experiment [5] and in [6] was “inactive” each time. Moreover, in [8], the Potency entry is “inactive”.

Regarding `CCCCCc1ccc(C)cc1O`, the activity, negative = inhibition in experiment [1] (setting [12]) was -9.62%. Also, the Potency result in experiment [9], in [3], in experiment [4], in experiment [10], in [11] and in experiment [5] was “inactive” in each case. In addition, the Potency result in experiment [6], in [7] and in [8] was “inactive” each time. In addition, in [2], the Potency was 12.6 µM (active).

Turning to `O=C(c1cc2ccccc2o1)N1CCN(Cc2ccccc2)CC1`, the Potency in experiment [1] (parasite line A) was 7.94 µM (active); in experiment [2], 7.94 µM (active); in experiment [4], 8.91 µM (active). The Potency entry in experiment [5] and in [8] was “inactive” each time.

Take `O=P(O)(O)OP(=O)(O)O`: the activity, negative = inhibition in experiment [1] (setting [12]) is -13.9%. Besides, the Potency entry in experiment [9], in experiment [11], in experiment [5], in experiment [6], in experiment [7] and in experiment [8] was “inactive” each time. In addition, in experiment [2], the Potency is 10 µM (active).

With `O=C(Nc1ccc(O)cc1)c1ccccc1O`, the activity, negative = inhibition in experiment [1] (setting [12]) was 12.3%. The Potency entry in experiment [9], in experiment [3], in experiment [10], in [11], in experiment [5] and in experiment [6] was “inactive” in each case. For the same compound, the Potency entry in experiment [7] and in experiment [8] was “inactive” each time.
